# TTR transcr act – activators of transthyretin transcription. SH-SY5Y TTR promoter Gaussia luciferase, luminescence; 100% = recombinant luciferase protein wells. activation, % at 16.7 µM. actives 1.3% (n = 92,000). AID 1117267;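 active means activation above the mean of all tested compounds plus 3 SD, cut at about 9.5% in these data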;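 further: cells exposed to compounds for one day before reading; 0% = median of all test compound wells on the plate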
# HuH7 TTR inh – counter-screen for TTR activators: TTR transcription inhibitors in HuH7 cells; shares compounds with TTR transcr act; HuH7 TTR promoter-Gaussia luciferase reporter, luminescence; inhibition, % at 16.7 µM; actives 4% (n = 1,100); AID 1117279;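 active means average inhibition above the solvent-only control wells' mean plus 3 SD, cut at about 15% in these data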;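 further: 0% = cells with DMSO only and 100% = cells with inhibitor control FD; inhibitors lower well luminescence so higher value means more inhibition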
# TTR up confirm – human TTR transcription activation, confirmation; 1,100 tested, under 10 active; shares compounds with TTR transcr act; SHSY5Y TTR promoter Gaussia luciferase, luminescence; 100% = purified Lucia enzyme wells, no cells; activation, % at 16.7 µM; AID 1117280;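 active means mean activation above a set limit taken from the earlier primary screen, cut at about 11% in these data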;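 further: 0% = DMSO-treated cells and 100% = recombinant Lucia luciferase without cells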
# * = called active by the depositor. This is one part of a sample in which hits are shown more often than they occur.
SMILES,TTR transcr act,others
COc1ccc2c(c1O)C13CCN(C)C(C2)C1CCC(=O)C3 (centres undefined),24*,HuH7 TTR inh=-8;TTR up confirm=3
CCOC(=O)c1cc2cc(OC)ccc2n1C1CCN(Cc2ccccc2)CC1,-1,
COc1cc(CCN)c(OC)cc1C,-1,
C=CCN1CC[C@]23c4c5ccc(O)c4OC2C(=O)CC[C@@]3(O)[C@H]1C5 (some centres undefined),0,
CC(C)(C)n1nnnc1C(c1cccc2ccccc12)N1CCC2(CC1)C(=O)NCN2c1ccccc1 (centres undefined),0,
CCn1c(C)c(C(=O)O)c2cc(OC)ccc21,-1,
C=CCN1C[C@H](C)N(C(c2ccc(C(=O)N(CC)CC)cc2)c2cccc(OC)c2)CC1C (some centres undefined),0,
CC(=O)OC1C=CC2[C@H]3Cc4ccc(O)c5c4[C@@]2(CCN3C)C1O5 (some centres undefined),17*,HuH7 TTR inh=-9;TTR up confirm=0
COC(=O)C1=C(c2ccc(OC(F)(F)F)cc2)C[C@@H]2CC[C@H]1N2C(=O)NC1CC1,10*,HuH7 TTR inh=-9;TTR up confirm=0
CCOC(=O)[C@]12Cc3cc(Cl)ccc3[C@H]1N(C(C)C)C(=O)c1ccccc12,-6,
CN1CC[C@]23c4c5ccc(O)c4OC2C(O)C=CC3[C@H]1C5 (some centres undefined),2,
CCOC(=O)c1cccc(C2=C(CNC(=O)c3ccc([N+](=O)[O-])cc3)[C@H]3CC[C@@H](C2)N3Cc2ccccc2)c1,-1,
COc1ccc2c3c1OC1[C@H](O)CCC4[C@@H](C2)N(C)CC[C@]314 (some centres undefined),1,
C=CCCC(NC(=O)OCc1ccccc1)P(=O)(Oc1ccccc1)Oc1ccccc1 (centres undefined),1,
O=c1[nH]c2ccccc2n1C1CCN(C(c2cc3ccccc3o2)c2nnnn2Cc2ccccc2)CC1 (centres undefined),-5,

# Screening results as filed in PubChem BioAssay.
